Source: PubChem (University of Kansas High Throughput Screening Laboratory)
Pf apPOL block = Pf-apPOL inhibitors, biochemical, fluorescence. 210,000 tested, 0.25% active. Plasmodium falciparum apicoplast DNA polymerase (apPOL). AID 1794808, 2022. Recombinant Pf-apPOL, molecular beacon fluorescence, 1.5 h. inhibition, % at 10 µM
mHTT-CaM PPI inh = mutant huntingtin-calmodulin interaction inhibitors – biochemical, AlphaScreen, primary screen. 190,000 tested, 3.6% active. AID 1671202, 2021. inhibition, % at 15 µM. AlphaScreen His-mHTT/GST-CaM binding, luminescence;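 also: 0% = both proteins with DMSO and 100% = one protein alone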
* marks the source's active call; other numbers are inactive results; i = inactive; . = no result shown; ! = a repeat was not active. Compounds with a hit are over-represented: about 3.6% of the library has one in this group of screens. Rule as the data show it: active = inhibition above about 50%; inactive = the rest.

SMILES	Pf apPOL block	mHTT-CaM PPI inh
COc1ccc(NC(=O)c2c(NC(C)=O)sc3c2CCCC3)c(OC)c1	-1.9	-0.7
Cc1ccc(CNC(=O)NCCC2CCN(S(=O)(=O)c3ccccc3)CC2)cc1	4.4	23.6
Cc1ccc(OCC(=O)Nc2ccc(NC(=O)c3ccccc3)c(Cl)c2)cc1C	-2.8	-6.1
Cc1noc(C)c1CN1CCC(c2nc(-c3ccccc3)n[nH]2)CC1	8.0	-11.6
COc1cc(/C=C2/C(=O)ON=C2C)ccc1OCC(C)C	-6.8	16.0
COc1cccc(CNC(=O)N2CCC3(CC2)Nc2cc(F)ccc2-n2cccc23)c1	3.4	43.6
COc1cc(OC)c2ccc(=O)oc2c1C(CCN1CCCC(C)C1)c1ccc2c(c1)OCO2 (configuration not stated)	-7.5	16.7
O=C1C=CC(=NS(=O)(=O)c2ccc(Cl)cc2)c2ccccc21	-2.5	98.0*
Cc1ccc(NC(=O)Cc2nc(-c3cccnc3)n[nH]2)cc1	0.2	-2.8
CCCCCCC(=O)N1C/C=C\C(c2ccc(OC)cc2)N(Cc2ccc(F)cc2)C(=O)C1 (configuration not stated)	-4.1	62.3*
Cc1nc2c(C(=O)NCCc3ccccc3)c[nH]n2c(=O)c1Cc1ccccc1F	-5.3	29.0
Clc1nc(NCCN2CCOCC2)nc(Nc2ccc(I)cc2)n1	-1.3	4.0
COc1ccc(C2=NC3(CCN(Cc4cccc(Cl)c4)CC3)NC2=O)cc1	4.4	22.4
C=CC(COCc1ccccc1)N(Cc1ccc(OC)cc1)S(=O)(=O)c1ccccc1Br (configuration not stated)	-1.8	-8.3
Cc1ccc(C)c(-c2cc(C(=O)NC(C)C(=O)N3CCCCC3)no2)c1 (configuration not stated)	-3.4	6.5
Cc1ccc(C)c(CSc2nc(C3CCCCC3)c(C#N)c(=O)[nH]2)c1	73.0*	.
CCOC(=O)c1ccc(NC(=O)CN2CCN(c3ccc(OC)cc3)C2=O)cc1	-1.3	-6.6
CCOc1ccc(-n2ccnc(NC(=O)c3cccc(Cl)c3)c2=O)cc1	-0.6	1.4
CCCCSc1nc2c(cnn2-c2ccc(C)cc2)c(=O)[nH]1	-9.0	4.0
N=c1oc2ccc([N+](=O)[O-])cc2cc1C(=O)Nc1cccc(C(F)(F)F)c1	-1.7	17.0
O=[N+]([O-])c1cccc(C=Nc2cccc(O)c2)c1O	-2.7	74.0*
CC(C)c1ccc2oc(-c3cc(N)ccc3O)nc2c1	-7.3	62.1*
CCCOc1ccc(CN2CCCC2c2c(C)noc2C)cc1 (configuration not stated)	2.4	-39.3
CCOC(=O)C(Oc1ccc2c(=O)c(-c3ccccc3OC)coc2c1)c1ccccc1 (configuration not stated)	-5.0	58.3*!
Cc1cc(C)cc(S(=O)(=O)N2CCCC(C)(C(=O)NCc3ccc(F)cc3)C2)c1 (configuration not stated)	0.2	51.7*
SMILES	Pf apPOL block	mHTT-CaM PPI inh
Cc1ccc(COc2ccc(C3CC(=O)Nc4n[nH]c(C)c43)cc2)cc1 (configuration not stated)	-5.6	2.8
CC(=O)N1c2ccccc2NC2=C(C(=O)CC(c3ccc(F)cc3)C2)C1c1cccnc1 (configuration not stated)	0.7	6.0
O=C(CN1CCCCC1)N1N=C(c2ccccc2)CC1c1ccc2c(c1)OCO2 (configuration not stated)	-2.9	29.2
Cn1c(=O)c(-c2ccc(C(=O)NC3CCCCC3)cc2)nc2cccnc21	-1.0	-4.1
C=CCc1cc(OC)ccc1OCC(O)CN1CCN(c2ccc(OC)cc2)CC1 (configuration not stated)	-3.0	50.4*!
CC(=NOc1ccc([N+](=O)[O-])cc1[N+](=O)[O-])c1ccccc1	2.3	.
CN(C)c1cccc(C(=O)N2CCC(CCOc3ccccc3F)CC2)c1	-2.0	95.0*
COc1ccc(NC(=O)CN2CCC(c3nc(-c4cccs4)no3)CC2)cc1	-8.5	-5.0
CSc1nnc(-c2nn(C)c3c2CN(C(=O)c2ccc(C#N)cc2)CC3)n1C	-4.4	-2.5
COc1ccc(CC(=O)Nc2ccc(F)cc2)cc1	-8.7	-8.2
O=C(NCCS(=O)(=O)N1CCN(c2ncccn2)CC1)NCc1cccs1	-0.6	-8.2
COc1cc2c(cc1OC)C(C)N(c1ccc(N3C(=O)CC(C)C3=O)cc1[N+](=O)[O-])CC2 (configuration not stated)	-15.0	60.0*
COc1ccc(C2=NC(c3ccc(OC)c(OC)c3)NC(c3ccccc3O)C2)cc1 (configuration not stated)	-5.1	53.0*
Cc1cc(I)c2c(c1)C1C=CCC1C(C(=O)O)N2 (configuration not stated)	-3.0	80.9*
CN(CCCNC(=O)CN1C(=O)/C(=C/c2ccccc2F)Sc2ccccc21)c1ccccc1	-19.9	46.0
CCCSc1nnc2c(n1)OC(c1ccco1)Nc1ccccc1-2 (configuration not stated)	-4.9	7.0
COc1cccc(C(=O)NC(c2ccc([N+](=O)[O-])cc2)c2cc(Cl)c3cccnc3c2O)c1 (configuration not stated)	-9.0	20.0
O=C1C(=Cc2ccc3c(c2)OCO3)Oc2c1ccc(O)c2CN1CCCCC1	-7.0	7.6
COC(=O)c1cccc(NC(=S)NC(=O)c2cccs2)c1	5.3	.
O=C(Cc1ccsc1)N1CCC(c2nc(-c3ccccc3)n[nH]2)CC1	-0.4	30.6
N#C/C(=C\c1cccc(Cl)c1)c1nn(CCO)c(N)c1C#N	5.1	18.7
CS(=O)(=O)Oc1ccc2c(c1)OC(=Cc1cccc(Cl)c1)C2=O	-5.0	10.5
COc1ccc(S(=O)(=O)NCC23CC4CC(CC(C4)C2)C3)cc1OC	-6.9	-7.0
COc1cccc(CNC(=O)c2cc3cn(C4CC4)cc3s2)c1	15.5	57.4*
CC(C)CC(=O)Nc1cccc(NC(=O)c2ccccc2)c1	-4.8	4.5
SMILES	Pf apPOL block	mHTT-CaM PPI inh
COc1ccc(C)cc1Nc1nc(C)nc2sc(C)cc12	-18.2	-7.0
CC(=O)C1=C(C)NC(SCC(=O)c2ccc([N+](=O)[O-])cc2)=C(C#N)C1c1cccc(C)c1 (configuration not stated)	0.7	63.5*
O=C(NCc1cc(-c2ccco2)on1)c1ccc(=O)oc1	63.0*	13.7
Cn1c2c(c(=O)[nH]c1=O)C(c1ccc(OCc3ccccc3)cc1)C1=C(N2)c2ccccc2C1=O (configuration not stated)	-93.5	86.0*
O=S(=O)(Nc1cccc2cccnc12)c1ccccc1	-19.3	73.9*
CCOc1ccccc1NC(=O)c1c(NCc2ccncc2)sc2c1CCCC2	-14.7	53.0*
CCOc1nc(NCCN2CCOCC2)nc(Nc2ccc(Cl)cc2)n1	-0.8	6.0
COc1ccc(OC)c(N2CCN(Cc3cccc(C)c3)C(C)C2=O)c1 (configuration not stated)	0.6	62.3*
CC(CCC(=O)NN=Cc1c[nH]c2ccccc12)C1CCC2C3C(O)CC4CC(O)CCC4(C)C3CCC12C (configuration not stated)	-3.1	100.1*
Cc1cc(F)c(F)c(C(=O)Nc2cccc(F)c2)c1	-8.2	-8.0
N#CC1=C(N)Oc2c(C=Nc3ccccc3)ccc(O)c2C1c1cccc([N+](=O)[O-])c1 (configuration not stated)	-3.9	100.0*
NS(=O)(=O)c1ccc(-n2cccc2/C=N/n2cnnc2)cc1	.	i
CCc1ccc2nc(N3CCC(C(=O)NCc4cccs4)CC3)sc2c1	-9.6	1.0
